Compound activity deposited in PubChem by National Center for Advancing Translational Sciences (NCATS).
This is a sample that favours compounds with a hit; in the whole collection about 17% have one here.
ClpP mod: qHTS Assay for Activators of ClpP; purified B. subtilis ClpP, FRET peptide cleavage, 20 min; Potency, µM (series often up to 57.5 µM), inactives show top-dose activity change, negative = active; hit rate 1.9% among 340,000; active means well fitted falling curve with a large enough effect; inconclusive means small, poorly fitted or top-dose-only effect; inactive means no such curve, though single readings can be large or run the other way; further: the source files actives as falling curves though it sought activators and does not explain the sign; nearly all actives have a fitted effect of over 65% in size
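ClpP 10 microg/mL final, pH 8 Tris/KCl buffer with BSA, glycerol, Tween-20; compound pinned in; FRET-FV substrate; RT 20 min; Ex320/Em430; ΔFRET vs ADEP 5.8 microM, DMSO, no enzyme.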
TDP1 cell noCPT: qHTS for Inhibitors of human tyrosyl-DNA phosphodiesterase 1 (TDP1): qHTS in cells in absence of CPT; DT40 Tdp1-/- hTDP1 cells, no CPT, ATP luminescence, 48 h; Potency, µM (doses to about 46.2 µM), inactives show top-dose activity change, negative = growth inhibition, hits mostly inhibitors; hit rate 15% among 420,000; AID 686978, 2013; further: on the % scale 0 is the no-effect control and ±100 the full control effect; nearly all actives have a fitted effect of over 55% in size
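Growth kinetics read by CellTiter-Glo luminescence after ≥48 hr at 37 °C. Cells: DT40 Tdp1-/- stably carrying human TDP1, 400 per well, compound exposure in the absence of CPT (DMSO vehicle).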
TDP1 inh: qHTS Assay for Inhibitors of Tyrosyl-DNA Phosphodiesterase (TDP1) | AID 485290, 2010 | hit rate 0.28% among 350,000 | Potency, µM (highest dose often 130 µM), for the others: at the highest dose activity change, negative = inhibition, usual class: inhibitors | recombinant TDP1, AlphaScreen DNA substrate cleavage; further: on the % scale 0 is the no-effect control and ±100 the full control effect; nearly all actives have a fitted effect of over 40% in size
Target sequence (Q9NUW8 whole entry, looked up): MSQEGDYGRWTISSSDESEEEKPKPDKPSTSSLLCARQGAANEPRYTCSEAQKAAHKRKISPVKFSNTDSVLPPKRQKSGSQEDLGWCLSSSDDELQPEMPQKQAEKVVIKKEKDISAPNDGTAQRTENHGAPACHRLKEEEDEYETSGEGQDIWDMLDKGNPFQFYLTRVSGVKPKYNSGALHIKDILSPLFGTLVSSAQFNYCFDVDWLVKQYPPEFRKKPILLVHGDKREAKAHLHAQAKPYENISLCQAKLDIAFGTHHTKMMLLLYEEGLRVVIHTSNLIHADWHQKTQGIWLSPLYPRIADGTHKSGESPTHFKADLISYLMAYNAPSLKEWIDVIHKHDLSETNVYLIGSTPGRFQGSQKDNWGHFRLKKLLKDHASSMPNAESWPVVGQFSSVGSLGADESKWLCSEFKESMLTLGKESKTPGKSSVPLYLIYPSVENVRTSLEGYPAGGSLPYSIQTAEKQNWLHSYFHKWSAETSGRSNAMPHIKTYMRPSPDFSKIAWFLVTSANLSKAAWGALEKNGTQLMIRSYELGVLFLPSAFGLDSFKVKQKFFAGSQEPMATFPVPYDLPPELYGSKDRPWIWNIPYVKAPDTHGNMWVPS
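Recombinant E. coli-expressed Tdp1 (1 nM) preincubated with compound 15 min at RT, then 5'-biotin/3'-phosphotyrosine-FITC DNA substrate (15 nM) added for 5 min. AlphaScreen beads (10 ug/ml) added, 10 min RT; tyrosine-FITC cleavage read as signal loss.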
DT40 TDP1 CPT: qHTS for Inhibitors of human tyrosyl-DNA phosphodiesterase 1 (TDP1): qHTS in cells in presence of CPT | hit rate 12% among 420,000 | Potency, µM (titrated, usually from 46.2 µM), for the others: at the top dose activity change, negative = growth inhibition, hits mostly inhibitors | chicken DT40 Tdp1-/-;hTDP1 cells + 20 nM CPT, ATP luminescence, 48 h; further: on the % scale 0 is the no-effect control and ±100 the full control effect; nearly all actives have a fitted effect of over 55% in size
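Chicken DT40 Tdp1-/- cells stably complemented with human TDP1 were seeded at 400 cells/well in medium containing 20 nM camptothecin, exposed to pin-transferred compounds, and grown at 37 °C for at least 48 hr. Viability was read as ATP luminescence.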
The depositor's hits bear a star; ? = inconclusive; · = not tested or not shown; [ ] = dose if it differs, or a comment. Unless noted, the call rests on the fitted dose curve; in most records, active means well fitted curve in the direction sought with a large enough effect; inconclusive means small, poorly fitted or top-dose-only effect, or another doubt; inactive means no such curve, though single readings can be large; an effect the other way counts as inactive or inconclusive. Potency means the concentration at half of the fitted maximal effect.

SMILES	ClpP mod	TDP1 cell noCPT	TDP1 inh	DT40 TDP1 CPT
COc1ccc(OC)c(CCNC(=O)c2ccc3c(c2)N(Cc2ccc(F)cc2)CCS3)c1	4%	?	6%	21µM*
Cc1ccccc1CSc1ncc(Cl)c(C(=O)Nc2nc3ccc(F)cc3s2)n1	-4%	?	5%	?
O=C(Cn1c2ccccc2c(=O)c2ccccc21)Nc1cccc(F)c1	4%	?	1%	16µM*
CC(=O)Nc1ccc(S(=O)(=O)N(Cc2cccnc2)Cc2cc3ccc(C)cc3[nH]c2=O)cc1	-12%	15µM*	4%	?
O=C(c1ccccc1)c1ccc(C(=O)N2CCN(c3ccc(F)cc3)CC2)o1	-1%	12µM*	6%	?
C[C@H](CO)N1C[C@H](C)[C@@H](CN(C)Cc2ccc(Cl)c(Cl)c2)Oc2c(NC(=O)C3CC3)cccc2C1=O	1%	23µM*	1%	16µM*
CCCCCC(=O)N1C[C@@H](O)[C@H](n2cc(C3CC3)nn2)C[C@@H]1c1ccc(C)cc1	1%	-27%	·	-20%
O=C1CC(c2ccccc2)Cc2[nH]c(=O)c(C(=O)Nc3cccc(Cl)c3)cc21 (centres undefined)	-4%	-27%	4%	-18%
CC(=O)c1ccc(OCc2cccc(C(F)(F)F)c2)cc1O	·	-26%	-5%	-1%
Cc1cc(-c2ccc(S(=O)(=O)Nc3cc(Cl)ccc3C)s2)on1	1%	2.9µM*	0%	4.6µM*
COc1ccc(-c2ccc(=O)n(CC(=O)Nc3ccccc3C(F)(F)F)n2)cc1	-23%	-12%	2%	-9%
CCOc1ccc(NC(=O)c2cccc(N3CCCS3(=O)=O)c2)cc1	0%	-28%	-3%	-25%
O=C(NC1CCCC1)c1ccc(CSc2nc3ccncc3n2Cc2ccccc2F)cc1	-21%	?	5%	?
COc1ccc(C(C)NCCC(c2ccc(OC(C)C)cc2)c2ccccc2OC)cc1 (centres undefined)	·	5.8µM*	·	5.8µM*
CCOC(=O)Cc1csc(NC(=O)Cn2c(=O)oc3ccccc32)n1	·	-18%	·	-29%
CCN1C(=O)c2ccccc2S(=O)c2ccc(C(=O)N3CCN(c4ccccc4)CC3)cc21 (centres undefined)	-2%	18µM*	1%	?
COc1ccc(-c2cc3ccc(O)c(CN4CCCC(C)C4)c3oc2=O)cc1 (centres undefined)	3%	16µM*	-11%	?
Cn1c(-c2ccc(Br)o2)nc2cc(Br)ccc21	-4%	?	0%	?
OC(c1ccc2c(c1)CN(Cc1cccc3nccnc13)CCO2)C1CCCCC1 (centres undefined)	·	-19%	·	6%
CCCCCCCCN1C(=O)[C@H](CC(=O)N2CCN(C(=O)C3CC3)CC2)C[C@@]2(C(=O)OCC)CCCC=C12	2%	23µM*	·	23µM*
Cc1ccc(CNC(=O)c2ccccc2N)cc1	28µM*	6%	3%	-3%
CCOC(=O)C[C@H]1c2ccccc2S(=O)(=O)N1Cc1ccc(Cl)cc1	4%	18µM*	·	11µM*
Cc1ccccc1C(=O)NNC(=O)c1cc(N)cc([N+](=O)[O-])c1	1%	?	1%	-6%
Cn1c(Cl)nc2c1c(=O)n(Cc1cccc(Br)c1)c(=O)n2C	0%	?	4%	?
COc1ccc(-c2noc(CCC(=O)NC3CCN(Cc4ccccc4)CC3)n2)cc1	2%	12µM*	·	?
SMILES	ClpP mod	TDP1 cell noCPT	TDP1 inh	DT40 TDP1 CPT
Cc1nn(-c2ccccc2)c(Cl)c1C(=O)OCC(=O)NCCc1ccccc1	·	?	-1%	?
Cc1ccc(N2CC(c3nnc(NC(=O)c4ccco4)s3)CC2=O)cc1C (centres undefined)	-14%	-19%	-4%	?
Cc1c(C=C(C#N)c2ccc([N+](=O)[O-])cc2)c(=O)n(-c2ccccc2)n1C	1%	?	·	?
Cc1nc(NC(=O)CSC2=NCCS2)sc1C(=O)N(C)C	-4%	1%	1%	?
Clc1ccc(Nc2nc(-c3ccccc3)c3cc(Cl)ccc3n2)cc1	-3%	-7%	-3%[12.3 µM]	5%
CC(=O)/C=C1\OCc2cc(OCc3ccccc3)ccc21	-2%	?	·	?
CC1=NN(C(=O)Cc2ccc([N+](=O)[O-])cc2)C(O)(c2ccccc2)C1 (centres undefined)	2%	5.2µM*	2%	4.1µM*
COc1ccc(OC)c2c1sc(=NC(=O)C1CCCCC1)n2C	·	-23%	-4%	-1%
O=C1C=C(c2ccccc2)C(c2ccccc2)C1 (centres undefined)	·	-10%	·	2%
CCOC(=O)c1c(C)[nH]c(C)c1S(=O)(=O)N1CCC(C(=O)N2CCN(c3cccc(C)c3C)CC2)CC1	-1%	?	8%	18µM*
O=C(NC1CCCc2ccccc21)c1cccc(F)c1 (centres undefined)	·	-27%	·	-12%
O=C(Nc1ccc(N2CCOCC2)c(Cl)c1)c1ccc(Br)o1	-1%	11µM*	1%	?
COc1ccccc1C1C2=C(CC(C)(C)CC2=O)N(CC(=O)O)C2=C1C(=O)CC(C)(C)C2	4%	11%	·	2%
CC[n+]1c(/C=C/C=C/N(C(C)=O)c2ccccc2)sc2cc(OC)ccc21	-1%	2.6µM*	5%	3.3µM*
Cc1nnc(-c2ccc(Oc3ccc(Cl)cc3)c([N+](=O)[O-])c2)o1	-1%	23µM*	6%	?
Cc1cccc(S(=O)(=O)Nc2ccc(-n3c(C)nc4ccccc4c3=O)cc2)c1	-5%	23µM*	2%	?
Cc1ccc(NC(=O)N(Cc2cn(C)c3ccccc23)C2CCCCC2)cc1C	-4%	5.2µM*	2%	5.8µM*
CCCCCCCCN1C(=O)[C@H](CC(=O)N2CCN(C(=O)OCC)CC2)C[C@@]2(C(=O)OC)CCCCC=C12	0%	21µM*	·	?
CC(=O)N1c2ccc(S(=O)(=O)NCC3CCC(C(=O)N4CC(C)CC(C)C4)CC3)cc2CC1C (centres undefined)	0%	13µM*	3%	16µM*
Cc1ccc(NC(=O)c2ccc(COc3ccccc3Cl)o2)cc1	15%	?	-5%	?
CC(=O)NCc1ccc(S(=O)(=O)NC(C(=O)O)C(C)C)cc1 (centres undefined)	0%	1%	-2%	-1%
N#CC(C(=O)OC1CCCCC1)c1nc2ccccc2nc1N1CCOCC1 (centres undefined)	4%	?	-3%	?
CCc1nnc(NC(=O)c2nc(SCc3ccc(F)cc3)ncc2Cl)s1	0%	-18%	5%	-10%
